Source: PubChem BioAssay
Calls of active or inactive are those of the source. Rule as the data show it: active = inhibition above about 31%; inactive = the rest.

test: reversal of MRP1-mediated doxorubicin resistance, pilot screen, H69AR cells, doxorubicin co-treatment (AID 601); settings: H69AR cells, CellTiter-Glo, 72 h; compound alone cytotoxicity; at 10 µM

Structure (SMILES)	viability
Cc1cccn2c(=O)c3cc(C(=O)NC4CCCC4)c(=N)n(C4CCCC4)c3nc12	27.6%
Cc1ccc(Cl)cc1N1CCN(C(=O)c2cn(C)c(=O)c3c2c2ccccc2n3C)CC1	3.07%
Cc1cc(C)c2ccc(N)nc2c1O	21.4%
CCC(=O)Oc1ccc(C(CC)C(CC)c2ccc(OC(=O)CC)cc2)cc1 (stereo not given)	85.8%
Cc1ccc2[nH]c3c(c2c1)CN(C(=O)CN1CCN(c2cccc(C)c2C)CC1)CC3	31%
CN1CCN(C2=Nc3cc(Cl)ccc3Nc3ccccc32)CC1	68%
COc1ccccc1NC(=O)c1oc2ccccc2c1NC(=O)c1cc(OC)c(OC)c(OC)c1	16.9%
CCOC(=O)c1cc(-c2ccc(Cl)s2)nc2c1c(C)nn2C	35.8%
O=C(O)c1ccc2c3c(ncnc13)-c1ccccc1C2=O	80.3%
COc1cc2nc(N3CCN(C(=O)c4ccco4)CC3)nc(N)c2cc1OC	15.4%
Cc1nnc(NCc2n[nH]c(=O)c3ccccc23)c2ccccc12	67.1%
CCN(CC)S(=O)(=O)c1ccc2[nH]cc(C(=O)NCCC3=CCCCC3)c(=O)c2c1	3.36%
CCCCn1c(SCc2ccc(Cl)cc2)nc2c1c(=O)[nH]c(=O)n2C	76.7%
O=C(CNCCC1=CCCCC1)Nc1ccccc1N1CCCCC1	61.6%
COc1cc2c(C#N)c(N3CCN(c4ccccc4OC)CC3)nc(N)c2c(N)n1	67.8%
COc1ccc(Cl)cc1C(=O)NCCc1ccc(S(=O)(=O)NC(=O)NC2CCCCC2)cc1	93.5%
Clc1ccc(C2=Nn3c(nnc3-c3n[nH]c4c3CCC4)SC2)cc1Cl	9%
C(=C\c1ccccc1)/CSc1nnc(-c2ccccn2)n1Cc1ccco1	21.4%
CC(C)Cn1c2c(c(O)c(C(=O)Nc3ncccc3O)c1=O)CCCC2	52.4%
Oc1ccc(/C=C/c2cc(O)cc(O)c2)cc1	76.9%

Structure (SMILES)	viability
N#Cc1ccccc1Cn1c(=O)n(Cc2ccc(C(=O)NCc3ccco3)cc2)c(=O)c2ccccc21	11%
CO[C@H]1C[C@@H]2CC[C@@H](C)[C@@](O)(O2)C(=O)C(=O)N2CCCC[C@H]2C(=O)O[C@H]([C@H](C)C[C@@H]2CC[C@@H](O)[C@H](OC)C2)CC(=O)[C@H](C)C=C(C)[C@@H](O)[C@@H](OC)C(=O)[C@H](C)C[C@H](C)C=CC=CC=C1C	67.1%
COc1ccc(-n2cc(-c3ccccc3)c3c(N4CCN(CCO)CC4)ncnc32)cc1	56.2%
O=C(O)c1cc(O)c2c(c1)C(=O)c1cccc(O)c1C2=O	76.9%
C(=C\c1ccccc1)/CN1CCN(C(c2ccccc2)c2ccccc2)CC1	71%
Oc1cccc(Nc2nc(NCC3CCCO3)c3ccccc3n2)c1 (stereo not given)	22.1%
Clc1ccc(OCc2nnc(SCCN3CCCCC3)n2Cc2ccco2)cc1	38.6%
CCC(=O)Oc1ccc(/C(CC)=C(\CC)c2ccc(OC(=O)CC)cc2)cc1	8.75%
O=S(=O)(c1cccc2cnccc12)N1CCCNCC1	97.4%
O=C(Nc1ccc2nn(-c3ccccc3)nc2c1)c1ccc(Br)o1	9.49%
CCc1oc2ccccc2c1C(=O)c1cc(Br)c(O)c(Br)c1	79%
O=C(Nc1ccc2oc(Cc3ccc(Cl)cc3)nc2c1)c1cccnc1	37.9%
CC(=O)Nc1ccccc1OCC(=O)c1cc(C)n(Cc2cccs2)c1C	85.8%
O=C(CCCN1CCC(O)(c2ccc(Cl)cc2)CC1)c1ccc(F)cc1	84%
COC(=O)c1ccccc1NC(=O)Cn1c(-c2nonc2N)nc2ccccc21	15.7%
CCCCC[C@H](O)/C=C/[C@H]1C=CC(=O)[C@@H]1C/C=C\CCCC(=O)O	67.4%
Cc1ccc(-c2cc(C(F)F)nc(NCC3CCCO3)n2)cc1 (stereo not given)	100%
CCc1nnc(NC(=O)c2ccc(S(=O)(=O)N(CC(C)C)CC(C)C)cc2)o1	32.9%
COc1ccc(Br)cc1-c1noc(-c2ccccc2)n1	78.5%
Fc1ccc(C(c2ccc(F)cc2)N2CCN(C/C=C/c3ccccc3)CC2)cc1	76.7%

test: 384-well plate pilot, post-Golgi transport modulator project, inhibition of yeast transport mutant growth (AID 636); settings: absorbance 615 nm, about 18 h, stronger effect = higher value

Structure (SMILES)	inhibition
Cc1cccn2c(=O)c3cc(C(=O)NC4CCCC4)c(=N)n(C4CCCC4)c3nc12	-8.49% (inactive)
Cc1ccc(Cl)cc1N1CCN(C(=O)c2cn(C)c(=O)c3c2c2ccccc2n3C)CC1	-1.73% (inactive)
Cc1cc(C)c2ccc(N)nc2c1O	-1.43% (inactive)
CCC(=O)Oc1ccc(C(CC)C(CC)c2ccc(OC(=O)CC)cc2)cc1 (stereo not given)	-5.32% (inactive)
Cc1ccc2[nH]c3c(c2c1)CN(C(=O)CN1CCN(c2cccc(C)c2C)CC1)CC3	0% (inactive)
CN1CCN(C2=Nc3cc(Cl)ccc3Nc3ccccc32)CC1	1.82% (inactive)
COc1ccccc1NC(=O)c1oc2ccccc2c1NC(=O)c1cc(OC)c(OC)c(OC)c1	-3.33% (inactive)
CCOC(=O)c1cc(-c2ccc(Cl)s2)nc2c1c(C)nn2C	-1.45% (inactive)
O=C(O)c1ccc2c3c(ncnc13)-c1ccccc1C2=O	5.51% (inactive)
COc1cc2nc(N3CCN(C(=O)c4ccco4)CC3)nc(N)c2cc1OC	2.47% (inactive)
Cc1nnc(NCc2n[nH]c(=O)c3ccccc23)c2ccccc12	-3.38% (inactive)
CCN(CC)S(=O)(=O)c1ccc2[nH]cc(C(=O)NCCC3=CCCCC3)c(=O)c2c1	-6.4% (inactive)
CCCCn1c(SCc2ccc(Cl)cc2)nc2c1c(=O)[nH]c(=O)n2C	-4% (inactive)
O=C(CNCCC1=CCCCC1)Nc1ccccc1N1CCCCC1	-1.08% (inactive)
COc1cc2c(C#N)c(N3CCN(c4ccccc4OC)CC3)nc(N)c2c(N)n1	-0.26% (inactive)
COc1ccc(Cl)cc1C(=O)NCCc1ccc(S(=O)(=O)NC(=O)NC2CCCCC2)cc1	0.26% (inactive)
Clc1ccc(C2=Nn3c(nnc3-c3n[nH]c4c3CCC4)SC2)cc1Cl	-6.58% (inactive)
C(=C\c1ccccc1)/CSc1nnc(-c2ccccn2)n1Cc1ccco1	-6.53% (inactive)
CC(C)Cn1c2c(c(O)c(C(=O)Nc3ncccc3O)c1=O)CCCC2	-2% (inactive)
Oc1ccc(/C=C/c2cc(O)cc(O)c2)cc1	0.13% (inactive)

Structure (SMILES)	inhibition
N#Cc1ccccc1Cn1c(=O)n(Cc2ccc(C(=O)NCc3ccco3)cc2)c(=O)c2ccccc21	-1.82% (inactive)
CO[C@H]1C[C@@H]2CC[C@@H](C)[C@@](O)(O2)C(=O)C(=O)N2CCCC[C@H]2C(=O)O[C@H]([C@H](C)C[C@@H]2CC[C@@H](O)[C@H](OC)C2)CC(=O)[C@H](C)C=C(C)[C@@H](O)[C@@H](OC)C(=O)[C@H](C)C[C@H](C)C=CC=CC=C1C	93.6% (active)
COc1ccc(-n2cc(-c3ccccc3)c3c(N4CCN(CCO)CC4)ncnc32)cc1	-6.13% (inactive)
O=C(O)c1cc(O)c2c(c1)C(=O)c1cccc(O)c1C2=O	-4.42% (inactive)
C(=C\c1ccccc1)/CN1CCN(C(c2ccccc2)c2ccccc2)CC1	1.43% (inactive)
Oc1cccc(Nc2nc(NCC3CCCO3)c3ccccc3n2)c1 (stereo not given)	-5% (inactive)
Clc1ccc(OCc2nnc(SCCN3CCCCC3)n2Cc2ccco2)cc1	-7.33% (inactive)
CCC(=O)Oc1ccc(/C(CC)=C(\CC)c2ccc(OC(=O)CC)cc2)cc1	-0.39% (inactive)
O=S(=O)(c1cccc2cnccc12)N1CCCNCC1	-2.08% (inactive)
O=C(Nc1ccc2nn(-c3ccccc3)nc2c1)c1ccc(Br)o1	-7.43% (inactive)
CCc1oc2ccccc2c1C(=O)c1cc(Br)c(O)c(Br)c1	-0.52% (inactive)
O=C(Nc1ccc2oc(Cc3ccc(Cl)cc3)nc2c1)c1cccnc1	-1.73% (inactive)
CC(=O)Nc1ccccc1OCC(=O)c1cc(C)n(Cc2cccs2)c1C	-3.01% (inactive)
O=C(CCCN1CCC(O)(c2ccc(Cl)cc2)CC1)c1ccc(F)cc1	2.34% (inactive)
COC(=O)c1ccccc1NC(=O)Cn1c(-c2nonc2N)nc2ccccc21	1.07% (inactive)
CCCCC[C@H](O)/C=C/[C@H]1C=CC(=O)[C@@H]1C/C=C\CCCC(=O)O	-2.99% (inactive)
Cc1ccc(-c2cc(C(F)F)nc(NCC3CCCO3)n2)cc1 (stereo not given)	1.56% (inactive)
CCc1nnc(NC(=O)c2ccc(S(=O)(=O)N(CC(C)C)CC(C)C)cc2)o1	3.9% (inactive)
COc1ccc(Br)cc1-c1noc(-c2ccccc2)n1	-3.87% (inactive)
Fc1ccc(C(c2ccc(F)cc2)N2CCN(C/C=C/c3ccccc3)CC2)cc1	3.38% (inactive)
